Laboratory results as given in the supplement of paper PMC10849652.
About 8,800 targets were measured; listed, in parts, are those with a hit and a random draw of the rest. About 0.5% of all pairs of compound and target were hits. Unmarked numbers belong to inactive results.

Key:
Assay in all cases: log2 fold change, soluble protein after heating vs DMSO (PISA); higher = thermal stabilisation; K562 lysate, 10 uM; active = over 0.2 and 3.5 SD of the protein, either way, in both replicates (recomputed)
nilotinib = compound: Cc1cn(-c2cc(NC(=O)c3ccc(C)c(Nc4nccc(-c5cccnc5)n4)c3)cc(C(F)(F)F)c2)cn1 [nilotinib]
Method in brief: (§1)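 K562 pellets were dounce-homogenised in PBS pH 7.4 containing 1 mM MgCl2, and the crude extract, at 1 mg/mL protein, was exposed to 10 μM compound for 30 min. Aliquots were heated for 3 min across 48°C-58°C, pooled, brought to 0.5% NP-40 at 4°C and spun at 21,000xg for 90 min, with the supernatant taken as soluble protein. TMTpro 16plex LC-MS/MS with equalised channel sums quantified that protein. Values are log-two fold changes in thermal stability relative to solvent controls, taken from duplicates.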

[1] = compound: Cc1nc(Nc2n[nH]c3c2CN(C(=O)N[C@H](CN(C)C)c2ccccc2)C3(C)C)c2sccc2n1
Method in brief: as §1

dasatinib = compound: Cc1nc(Nc2ncc(C(=O)Nc3c(C)cccc3Cl)s2)cc(N2CCN(CCO)CC2)n1 [dasatinib]
Method in brief: as §1

[2] = compound: Cc1ncc(-c2ccnc(Nc3ccc(S(C)(=O)=O)cc3)n2)n1C(C)C
Method in brief: as §1

[3] = compound: Cn1cc(-c2ccc3c(c2)CCN3C(=O)Cc2cccc(C(F)(F)F)c2)c2c(N)ncnc21
Method in brief: as §1

quisinostat = compound: Cn1cc(CNCC2CCN(c3ncc(C(=O)NO)cn3)CC2)c2ccccc21 [quisinostat]
Method in brief: as §1

tipifarnib = compound: Cn1cncc1[C@@](N)(c1ccc(Cl)cc1)c1ccc2c(c1)c(-c1cccc(Cl)c1)cc(=O)n2C [tipifarnib]
Method in brief: as §1

[4] = compound: NC(=O)Nc1cc(-c2cccc(F)c2)sc1C(=O)N[C@H]1CCCNC1
Method in brief: as §1

[5] = compound: NC(=O)c1cnc(N[C@@H]2CCCC[C@@H]2N)nc1Nc1cccc(-n2nccn2)c1
Method in brief: as §1

[6] = compound: NC1(c2ccc(-c3nc4ccn5c(=O)[nH]nc5c4cc3-c3ccccc3)cc2)CCC1
Method in brief: as §1

[7] = compound: NCC(=O)Nc1ccc(-n2nc(C(F)(F)F)cc2-c2ccc3c(ccc4ccccc43)c2)cc1
Method in brief: as §1

vorinostat = compound: O=C(CCCCCCC(=O)Nc1ccccc1)NO [vorinostat]
Method in brief: as §1

silmitasertib = compound: O=C(O)c1ccc2c(c1)nc(Nc1cccc(Cl)c1)c1ccncc12 [silmitasertib]
Method in brief: as §1

[8] = compound: O=C1NC(=O)C(c2cnc3ccccn23)=C1c1cn2c3c(cc(F)cc13)CN(C(=O)N1CCCCC1)CC2
Method in brief: as §1

entospletinib = compound: c1cn2cc(-c3ccc4cn[nH]c4c3)nc(Nc3ccc(N4CCOCC4)cc3)c2n1 [entospletinib]
Method in brief: as §1

Sequence of UniProt P27986 (P27986 whole entry, looked up): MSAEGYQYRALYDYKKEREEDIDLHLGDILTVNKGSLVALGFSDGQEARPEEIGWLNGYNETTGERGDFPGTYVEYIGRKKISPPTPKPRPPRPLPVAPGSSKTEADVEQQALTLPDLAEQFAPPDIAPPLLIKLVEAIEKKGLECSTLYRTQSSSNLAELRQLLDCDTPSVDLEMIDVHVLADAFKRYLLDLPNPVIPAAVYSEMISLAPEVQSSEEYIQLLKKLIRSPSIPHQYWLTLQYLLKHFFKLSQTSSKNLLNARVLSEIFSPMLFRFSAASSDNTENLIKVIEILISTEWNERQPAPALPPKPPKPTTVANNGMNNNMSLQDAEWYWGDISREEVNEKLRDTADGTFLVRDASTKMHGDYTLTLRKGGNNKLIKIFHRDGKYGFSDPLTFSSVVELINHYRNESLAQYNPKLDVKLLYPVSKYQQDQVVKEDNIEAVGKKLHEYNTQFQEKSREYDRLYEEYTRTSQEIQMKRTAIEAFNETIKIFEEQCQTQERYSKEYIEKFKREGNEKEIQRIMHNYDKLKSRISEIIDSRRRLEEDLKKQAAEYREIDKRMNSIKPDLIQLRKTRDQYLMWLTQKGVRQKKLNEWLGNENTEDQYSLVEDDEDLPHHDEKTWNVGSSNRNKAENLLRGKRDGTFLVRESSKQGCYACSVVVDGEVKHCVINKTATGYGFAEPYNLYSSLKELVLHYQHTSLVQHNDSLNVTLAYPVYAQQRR
Sequence of UniProt Q9P215 (Q9P215 whole entry, looked up): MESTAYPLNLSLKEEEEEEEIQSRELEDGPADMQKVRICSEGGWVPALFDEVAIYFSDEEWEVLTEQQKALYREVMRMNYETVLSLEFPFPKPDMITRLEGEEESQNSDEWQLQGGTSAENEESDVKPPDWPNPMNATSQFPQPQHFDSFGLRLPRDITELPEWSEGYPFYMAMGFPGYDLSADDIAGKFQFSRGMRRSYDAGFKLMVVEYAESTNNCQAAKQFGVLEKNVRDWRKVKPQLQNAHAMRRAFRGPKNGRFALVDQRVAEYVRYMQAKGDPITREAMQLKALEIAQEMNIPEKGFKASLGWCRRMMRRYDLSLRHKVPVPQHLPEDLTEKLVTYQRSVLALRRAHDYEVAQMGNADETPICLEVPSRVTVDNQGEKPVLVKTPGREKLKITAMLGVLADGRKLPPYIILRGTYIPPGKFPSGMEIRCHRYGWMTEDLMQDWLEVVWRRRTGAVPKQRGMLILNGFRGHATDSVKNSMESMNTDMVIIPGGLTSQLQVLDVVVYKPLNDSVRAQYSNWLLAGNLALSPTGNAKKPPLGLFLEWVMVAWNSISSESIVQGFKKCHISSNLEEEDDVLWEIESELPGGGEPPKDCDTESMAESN
Sequence of UniProt Q8TCD6 (Q8TCD6 whole entry, looked up): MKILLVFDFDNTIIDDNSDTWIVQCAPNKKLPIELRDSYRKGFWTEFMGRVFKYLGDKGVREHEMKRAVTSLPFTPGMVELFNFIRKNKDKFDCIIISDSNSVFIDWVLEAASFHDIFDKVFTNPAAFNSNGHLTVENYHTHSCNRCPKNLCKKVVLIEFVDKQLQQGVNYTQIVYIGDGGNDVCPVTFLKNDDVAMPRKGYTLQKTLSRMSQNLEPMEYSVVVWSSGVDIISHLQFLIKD
Sequence of UniProt Q8TCG2 (Q8TCG2 whole entry, looked up): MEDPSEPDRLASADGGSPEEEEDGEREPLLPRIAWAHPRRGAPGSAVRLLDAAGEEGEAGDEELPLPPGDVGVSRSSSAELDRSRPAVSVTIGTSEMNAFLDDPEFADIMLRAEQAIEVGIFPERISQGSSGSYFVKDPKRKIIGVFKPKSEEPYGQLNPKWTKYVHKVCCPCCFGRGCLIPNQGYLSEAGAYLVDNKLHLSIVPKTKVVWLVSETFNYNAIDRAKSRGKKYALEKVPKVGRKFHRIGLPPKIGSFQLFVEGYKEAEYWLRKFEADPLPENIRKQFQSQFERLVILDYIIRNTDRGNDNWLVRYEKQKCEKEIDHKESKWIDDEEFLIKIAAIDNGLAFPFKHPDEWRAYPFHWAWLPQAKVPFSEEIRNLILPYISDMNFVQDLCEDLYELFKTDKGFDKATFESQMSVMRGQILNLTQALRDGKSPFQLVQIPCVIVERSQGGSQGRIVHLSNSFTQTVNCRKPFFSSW
Sequence of UniProt P48147 (P48147 whole entry, looked up): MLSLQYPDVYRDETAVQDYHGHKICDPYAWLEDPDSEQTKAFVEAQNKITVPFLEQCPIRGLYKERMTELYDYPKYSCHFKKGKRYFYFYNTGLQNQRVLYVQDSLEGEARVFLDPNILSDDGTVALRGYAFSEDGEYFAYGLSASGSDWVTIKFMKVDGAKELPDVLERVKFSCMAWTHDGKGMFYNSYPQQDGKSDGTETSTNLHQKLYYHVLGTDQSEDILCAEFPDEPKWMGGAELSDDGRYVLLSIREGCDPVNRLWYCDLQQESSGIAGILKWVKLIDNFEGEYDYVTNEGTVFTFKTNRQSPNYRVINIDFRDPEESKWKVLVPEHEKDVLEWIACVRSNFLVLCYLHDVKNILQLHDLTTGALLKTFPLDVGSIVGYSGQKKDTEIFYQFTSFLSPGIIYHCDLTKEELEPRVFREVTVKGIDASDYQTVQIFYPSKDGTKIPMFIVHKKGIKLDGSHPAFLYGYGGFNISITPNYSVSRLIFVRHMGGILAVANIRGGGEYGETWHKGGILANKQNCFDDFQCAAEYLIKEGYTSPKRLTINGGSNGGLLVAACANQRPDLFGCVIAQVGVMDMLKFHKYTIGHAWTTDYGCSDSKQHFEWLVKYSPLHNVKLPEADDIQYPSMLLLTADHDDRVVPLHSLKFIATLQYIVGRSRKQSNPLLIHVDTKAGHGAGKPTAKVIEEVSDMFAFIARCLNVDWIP
Sequence of UniProt Q13356 (Q13356 whole entry, looked up): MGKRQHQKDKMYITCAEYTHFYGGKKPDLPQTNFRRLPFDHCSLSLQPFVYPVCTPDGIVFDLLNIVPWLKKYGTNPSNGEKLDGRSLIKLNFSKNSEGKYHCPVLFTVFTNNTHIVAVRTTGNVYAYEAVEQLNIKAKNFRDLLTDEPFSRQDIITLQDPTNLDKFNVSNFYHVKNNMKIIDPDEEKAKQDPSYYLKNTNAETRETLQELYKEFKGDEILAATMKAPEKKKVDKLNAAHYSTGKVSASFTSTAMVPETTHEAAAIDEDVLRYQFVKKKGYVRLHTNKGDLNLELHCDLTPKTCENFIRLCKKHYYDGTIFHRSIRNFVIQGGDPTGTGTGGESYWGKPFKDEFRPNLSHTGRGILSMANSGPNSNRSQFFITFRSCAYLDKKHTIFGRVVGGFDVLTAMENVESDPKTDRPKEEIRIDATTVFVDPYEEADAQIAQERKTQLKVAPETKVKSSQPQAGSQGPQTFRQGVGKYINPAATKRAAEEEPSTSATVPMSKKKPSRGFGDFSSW
Sequence of UniProt P54278 (P54278 whole entry, looked up): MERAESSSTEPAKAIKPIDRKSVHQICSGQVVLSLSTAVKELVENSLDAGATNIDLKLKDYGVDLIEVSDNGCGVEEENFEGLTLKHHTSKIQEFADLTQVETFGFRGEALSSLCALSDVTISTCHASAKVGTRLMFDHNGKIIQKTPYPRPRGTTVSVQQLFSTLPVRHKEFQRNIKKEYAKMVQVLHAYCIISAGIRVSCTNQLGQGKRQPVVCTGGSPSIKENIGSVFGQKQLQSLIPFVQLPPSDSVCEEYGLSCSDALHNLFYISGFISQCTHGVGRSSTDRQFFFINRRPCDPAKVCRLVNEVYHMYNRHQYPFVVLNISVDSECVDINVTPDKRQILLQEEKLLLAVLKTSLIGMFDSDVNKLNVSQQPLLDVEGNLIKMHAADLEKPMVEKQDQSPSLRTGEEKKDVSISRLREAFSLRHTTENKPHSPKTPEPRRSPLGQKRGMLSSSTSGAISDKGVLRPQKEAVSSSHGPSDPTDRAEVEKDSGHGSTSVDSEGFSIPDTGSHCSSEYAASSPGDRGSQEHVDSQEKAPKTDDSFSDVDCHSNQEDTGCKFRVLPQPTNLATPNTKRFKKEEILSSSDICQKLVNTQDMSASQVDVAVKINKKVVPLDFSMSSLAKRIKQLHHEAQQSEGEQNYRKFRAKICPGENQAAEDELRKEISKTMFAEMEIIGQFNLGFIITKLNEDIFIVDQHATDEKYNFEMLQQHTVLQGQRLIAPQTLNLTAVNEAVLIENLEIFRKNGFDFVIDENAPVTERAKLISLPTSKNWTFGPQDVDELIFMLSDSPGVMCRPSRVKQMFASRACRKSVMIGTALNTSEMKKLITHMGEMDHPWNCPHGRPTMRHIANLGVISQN
Sequence of UniProt Q8N4L2 (Q8N4L2 whole entry, looked up): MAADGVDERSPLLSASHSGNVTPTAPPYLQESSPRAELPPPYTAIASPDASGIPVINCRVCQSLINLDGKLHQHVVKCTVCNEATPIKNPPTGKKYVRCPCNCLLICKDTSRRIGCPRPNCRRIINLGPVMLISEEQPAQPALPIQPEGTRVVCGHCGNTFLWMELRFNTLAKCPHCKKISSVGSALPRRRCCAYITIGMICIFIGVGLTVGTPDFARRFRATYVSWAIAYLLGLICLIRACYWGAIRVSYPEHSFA
Sequence of UniProt Q99541 (Q99541 whole entry, looked up): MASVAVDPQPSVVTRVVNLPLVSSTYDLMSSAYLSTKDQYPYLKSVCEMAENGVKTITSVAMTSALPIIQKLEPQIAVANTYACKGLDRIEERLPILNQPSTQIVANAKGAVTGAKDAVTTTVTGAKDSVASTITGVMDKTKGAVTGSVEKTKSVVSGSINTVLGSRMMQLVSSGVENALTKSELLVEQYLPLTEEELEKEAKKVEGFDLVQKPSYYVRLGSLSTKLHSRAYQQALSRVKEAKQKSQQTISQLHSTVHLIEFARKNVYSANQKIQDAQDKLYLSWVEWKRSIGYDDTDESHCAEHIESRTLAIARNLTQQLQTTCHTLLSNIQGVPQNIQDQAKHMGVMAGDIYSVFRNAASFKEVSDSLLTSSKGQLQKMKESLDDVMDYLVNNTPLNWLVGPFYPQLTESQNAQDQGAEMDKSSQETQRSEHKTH
Sequence of UniProt Q96I23 (Q96I23 whole entry, looked up): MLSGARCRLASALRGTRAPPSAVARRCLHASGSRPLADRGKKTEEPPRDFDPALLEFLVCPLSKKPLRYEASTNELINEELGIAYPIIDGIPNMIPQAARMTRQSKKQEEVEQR

| Target | log2 fold change (nilotinib) | log2 fold change [1] | log2 fold change (dasatinib) | log2 fold change [2] | log2 fold change [3] | log2 fold change (quisinostat) | log2 fold change (tipifarnib) | log2 fold change [4] | log2 fold change [5] | log2 fold change [6] | log2 fold change [7] | log2 fold change (vorinostat) | log2 fold change (silmitasertib) | log2 fold change [8] | log2 fold change (entospletinib) |
| --- | --- | --- | --- | --- | --- | --- | --- | --- | --- | --- | --- | --- | --- | --- | --- |
| PI4K2B (UniProt Q8TCG2) | -0.037 | 0.021 | -0.021 | 0.069 | 0.092 | 0.063 | -0.036 | 0.076 | 0.689 (active) | 0.009 | -0.038 | -0.054 | 0.041 | 0.011 | 0.014 |
| PIK3R1 (UniProt P27986) | -0.041 | -0.072 | -0.024 | 0.058 | 0.004 | -0.027 | 0.039 | 0.042 | 0.021 | 0.249 | -0.035 | -0.206 | 0.213 | 0.022 | 0.03 |
| PMS2 (UniProt P54278) | -0.024 | -0.021 | -0.1 | 0.039 | 0.047 | -0.011 | -0.078 | 0.043 | 0 | -0.006 | 0.064 | -0.384 (active) | 0.026 | 0.027 | 0.001 |
| PHOSPHO2 (UniProt Q8TCD6) | 0.003 | -0.013 | 0.024 | 0.038 | -0.033 | 0.03 | 0.068 | -0.036 | -0.004 | 0.013 | -0.051 | 0.181 | -0.002 | 0.001 | -0.116 |
| PTPN1 (UniProt P18031) | -0.001 | 0.019 | -0.062 | 0.007 | 0.027 | -0.051 | -0.032 | 0.039 | 0.026 | 0.021 | -0.005 | -0.29 (active) | 0.04 | 0.012 | 0.048 |
| PLIN2 (UniProt Q99541) | 0.088 | -0.012 | -0.092 | 0 | 0.008 | -0.031 | -0.153 | 0.038 | -0.003 | -0.018 | 0.012 | 0.063 | -0.008 | 0.008 | -0.032 |
| PPIL2 (UniProt Q13356) | -0.032 | 0.014 | 0.064 | 0.008 | -0.004 | -0.063 | -0.038 | 0.018 | -0.063 | 0.011 | 0.015 | -0.32 (active) | 0.019 | -0.009 | 0.014 |
| PUM1 isoform 3 (UniProt Q14671) | -0.072 | -0.012 | -0.027 | 0.03 | 0.016 | 0.01 | -0.057 | 0.004 | -0.021 | 0.028 | 0.027 | -0.192 | 0 | -0.004 | -0.009 |
| PIP4P2 (UniProt Q8N4L2) | 0.287 (active) | -0.073 | -0.171 | -0.015 | -0.048 | 0.035 | -0.148 | -0.016 | 0.121 | -0.007 | 0.004 | 0.029 | 0.034 | 0.034 | -0.05 |
| PRKD2 isoform 3 (UniProt Q9BZL6) | 0.079 | -0.229 | 0.028 | -0.054 | 0.04 | -0.046 | 0.069 | -0.115 | 0.06 | -0.01 | -0.043 | -0.326 (active) | 0.051 | 0.088 | 0.052 |
| PRIM2 (UniProt P49643) | 0.052 | 0.007 | -0.038 | -0.012 | 0.02 | -0.027 | -0.037 | 0.018 | -0.001 | -0.021 | -0.008 | -0.296 (active) | 0.09 | 0 | 0.003 |
| PYURF (UniProt Q96I23) | -0.03 | 0.051 | 0.002 | 0.004 | 0.048 | 0.011 | -0.009 | -0.075 | -0.064 | -0.006 | -0.346 (active) | -0.007 | -0.001 | -0.055 | -0.048 |
| POLR2B (UniProt P30876) | -0.027 | 0.01 | -0.065 | 0.004 | 0.003 | -0.057 | -0.012 | 0.027 | -0.004 | -0.03 | 0.03 | -0.344 (active) | 0.034 | 0.024 | -0.008 |
| PLEKHA5 isoform 6 (UniProt Q9HAU0) | -0.052 | 0.032 | 0.006 | -0.005 | 0.021 | -0.011 | 0.009 | 0.011 | -0.008 | -0.003 | -0.029 | -0.305 (active) | -0.003 | -0.016 | 0.022 |
| PREP (UniProt P48147) | 0 | -0.014 | -0.026 | -0.002 | 0.007 | 0.008 | 0.023 | 0.011 | 0.006 | -0.005 | 0.006 | -0.153 | 0.008 | -0.01 | 0.014 |
| PPCDC (UniProt Q96CD2) | -0.002 | -0.014 | -0.06 | -0.017 | -0.04 | -0.015 | 0.022 | 0.013 | 0 | 0.047 | 0.001 | -0.002 | 0.071 | -0.015 | 0.002 |
| POGK (UniProt Q9P215) | -0.04 | 0.005 | -0.068 | -0.001 | -0.023 | -0.086 | 0.007 | 0.108 | 0.008 | -0.006 | 0.018 | -0.173 | 0.002 | -0.083 | 0.3 |
